High-throughput results deposited in PubChem BioAssay by National Center for Advancing Translational Sciences (NCATS).
HT1080NT lethal: kills 2HG-producing HT-1080-NT fibrosarcoma cells; 1.6% of 360,000 active; AID 686970; Potency, µM (doses to about 46.1 µM), for inactives: top-dose activity, negative = less viability, usual class: cytotoxic; HT-1080-NT fibrosarcoma viability, CellTiter-Glo ATP luminescence, 48 h;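 note: NT is the 2HG producing partner of a matched IDH1 knockdown line; potency is the fitted concentration of half-maximal effect; 0% = DMSO-treated cells and -100% = media-only wells without cells; nearly all actives have a fitted effect of over 55% in size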
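A 48-hour cytotoxicity screen used HT-1080-NT cells plated 2 hours before compound delivery. ATP-based CellTiter-Glo luminescence measured viability, normalized to DMSO and no-cell controls.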
DT40 TDP1 no CPT: qHTS for Inhibitors of human tyrosyl-DNA phosphodiesterase 1 (TDP1): qHTS in cells in absence of CPT | DT40 Tdp1-/- hTDP1 cells, no CPT, ATP luminescence, 48 h | AID 686978, 2013 | Potency, µM (doses to about 46.2 µM), without a hit: at the top dose activity change, negative = growth inhibition, actives largely listed as inhibitors | 15% of 420,000 active; note: potency is the fitted concentration of half-maximal effect; nearly all actives have a fitted effect of over 55% in size
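Growth kinetics read by CellTiter-Glo luminescence after ≥48 hr at 37 °C. Cells: DT40 Tdp1-/- stably carrying human TDP1, 400 per well, compound exposure in the absence of CPT (DMSO vehicle).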
IL-1B inflam inh: inflammasome signaling inhibition, IL-1 beta readout | THP-1 LPS/ATP IL-1B secretion, AlphaLISA, 16 h; hits give low values | activity change, % at 57.5 µM | 4.7% of 360,000 active | AID 743279; in the data active = activity change below about -50%; inconclusive = mostly about -30% to -49%
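Secreted IL-1B measured by AlphaLISA bead assay after 16 h compound exposure of THP-1 cells; compounds (final up to 57.5 uM) added 1 h before LPS (250 ng/mL) and ATP (1.25 mM) stimulation; lower signal means less secretion.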
HT1080 IDH1KD tx: kills HT-1080 cells with IDH1 knockdown. HT-1080 IDH1 knockdown viability, ATP luminescence, 48 h. AID 686971. Potency, µM (titrated, usually from 46.1 µM), without a hit: top-dose activity, negative = toxicity, hits mostly cytotoxic. 2% of 360,000 active;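 note: potency is the fitted concentration of half-maximal effect; 0% = DMSO wells and -100% = cell-free medium wells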
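HT-1080-IDH1KD cells (IDH1 knocked down), 750/well in RPMI with 5% FBS, treated with compound 48 h at 37 degrees C. Viability by CellTiter-Glo luminescence, normalised to DMSO and no-cell wells; concentration-response curves classed.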
TDP1 cell CPT: DT40-hTDP1 cell growth loss with CPT. 12% of 420,000 active. Potency, µM (titrated, usually from 46.2 µM), for the others: at the top dose activity change, negative = growth inhibition, usual class: inhibitors. chicken DT40 Tdp1-/-;hTDP1 cells + 20 nM CPT, ATP luminescence, 48 h; note: potency is the fitted concentration of half-maximal effect; nearly all actives have a fitted effect of over 55% in size
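Chicken DT40 Tdp1-/- cells stably complemented with human TDP1 were seeded at 400 cells/well in medium containing 20 nM camptothecin, exposed to pin-transferred compounds, and grown at 37 °C for at least 48 hr. Viability was read as ATP luminescence.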
Starred values were filed as active, the others as inactive; u = inconclusive; x = not tested or not shown; [ ] = dose if it differs, or a comment. Sampled rows, rich in hits. Any-hit rate of the full collection: about 19%. Unless noted, calls come from the whole dose curve; as a rule, active = well fitted curve in the direction sought with a large enough effect; inconclusive = small, poorly fitted or top-dose-only effect, or another doubt; inactive = no such curve, though single readings can be large; an effect the other way counts as inactive or inconclusive. Unless noted, % is set by controls: 0 for no effect and ±100 for the full control effect.

SMILES	HT1080NT lethal	DT40 TDP1 no CPT	IL-1B inflam inh	HT1080 IDH1KD tx	TDP1 cell CPT
Cc1cc(C)cc(NC(=O)CSc2nnc(-c3ccc(S(=O)(=O)N4CCCC4)cc3)o2)c1	3%	-14%	0	-6%	-22%
Cc1cc(NC(=O)CCC(=O)N(CCC(C)C)CC(=O)NCC2CCCO2)no1 (stereo not drawn)	-1%	0%	39	0%	5%
CCOC(=O)c1sc2nc(C)nc(SC(C)C(=O)N(C)c3ccccc3)c2c1C (stereo not drawn)	-1%	u	-14	-1%	u
Cc1ccc(NC(=O)c2cccc(S(=O)(=O)N3CCN(c4ccc(F)cc4)CC3)c2)nc1	u	u	1	u	15µM*
C[C@H]1COc2cc(N(C)CCO)ccc2S(=O)(=O)N1	19%	-1%	11	6%	-1%
O=C(NNC(=S)Nc1ccc(OC(F)F)cc1)c1cc2c(s1)CCCC2	-3%	-23%	-25	15%	6%
Cc1c(C(=O)N2CCC(Cc3ccccc3)CC2)cccc1[N+](=O)[O-]	-2%	u	-104*	u	u
CC(C)c1ccc(/C=N/NC(=O)CN(c2cccc(Cl)c2Cl)S(C)(=O)=O)cc1	18µM*	u	u	21µM*	29µM*
Cc1cccc(S(=O)(=O)Nc2ccc(-c3nc4ccc(C)cc4s3)cc2)c1	-28%	29µM*	-12	-29%	u
CC12CCC(=O)N1C(C(=O)N1CCN(c3cccc(Cl)c3)CC1)CS2 (stereo not drawn)	10%	-17%	23	11%	-24%
COc1ccc(OC)c(NC(=O)N2CCN(Cc3nc4ccc(C)cc4o3)CC2)c1	x	-2%	x	x	u
Cc1ccc(S(=O)(=O)Cn2nnnc2C(c2ccc(F)cc2)N2CCCCC2)cc1 (stereo not drawn)	6%	23µM*	-1	3%	u
O=C(c1cc(C2CC2)nn1-c1ccccc1)N1CCN(S(=O)(=O)c2ccccc2F)CC1	5%	-4%	7	2%	3%
COc1cc(=O)n2c(c1C(=O)N(C)Cc1nonc1C)CCN(C(=O)c1cccc(C)c1C)CC2	x	-7%	x	x	5%
C(=C\c1ccccc1)/CN1CCN(C(c2cc3ccccc3o2)c2nnnn2-c2ccc3c(c2)OCCO3)CC1 (stereo not drawn)	-11%	15µM*	-13	-13%	13µM*
COc1ccc(-n2nnnc2C(c2cccc3ccccc23)N2CCN(C/C=C/c3ccccc3)CC2)cc1 (stereo not drawn)	-27%	8.2µM*	-19	-24%	7.3µM*
COCCNc1cc(-c2ccccc2CN(C)C)ncn1	x	16%	x	x	5%
Cc1cc(-c2nn(-c3ccccc3)cc2/C=C2\SC(N)=NC2=O)ccc1OC(C)C	7%	u	-8	2%	u
COc1ccc(-c2nc3cnc(Oc4ccccc4)nc3n(CCC#N)c2=O)cc1	x	8%	x	x	u
COc1ccc(NC(=O)CCSc2ccc(C)cc2)cc1	-1%	u	21	-4%	u
Cc1cnc(NC(=O)Cc2ccccc2F)s1	-25%	21µM*	-14	-7%	7.3µM*
COCCCN=Cc1c(C)[nH]n(-c2ccc(Br)c(C)c2)c1=O	-16%	u	9	-22%	u
CCOc1ccc(S(=O)(=O)O)c2cccnc12	x	-4%	x	x	-6%
O=C(NCCCN1CCc2ccccc2C1)Nc1ccc(Cl)cc1	u	-27%	-55*	u	16µM*
CCCCCCCC(=O)N/N=C(\C)c1ccc(O)cc1O	u	u	31	u	u
SMILES	HT1080NT lethal	DT40 TDP1 no CPT	IL-1B inflam inh	HT1080 IDH1KD tx	TDP1 cell CPT
CCc1nc2c(OCc3cccc(Cl)c3)cccn2c1N(C)C(=O)c1ccc(OC)cc1	-6%	16µM*	0	-12%	u
O=[N+]([O-])c1ccc(/C=N/NC(=S)Nc2ccccc2)o1	10%	23µM*	-6	10%	15µM*
CC1CN(c2ccc(Cl)cc2[N+](=O)[O-])CCN1S(C)(=O)=O (stereo not drawn)	-9%	u	-7	-17%	-21%
CC1Cc2cc(S(=O)(=O)NCCC(=O)N(C)Cc3ccccc3)ccc2N1C(=O)C1CC1 (stereo not drawn)	-2%	u	-8	0%	u
CC(C)c1ccc(N(C(=O)c2snc(C(N)=O)c2N)C(C(=O)NC2CCCC2)c2ccncc2)cc1 (stereo not drawn)	u	23µM*	41	u	18µM*
CCN(c1cccc(C)c1)S(=O)(=O)c1ccc2c3c(cccc13)C(=O)N2	-20%	11µM*	0	u	u
Cc1cccc(NS(=O)(=O)c2ccc3c(c2)Cc2cc(S(=O)(=O)Nc4cccc(C)c4C)ccc2-3)c1C	-2%	5.2µM*	7	-3%	6.5µM*
COc1ccc(S(=O)(=O)NCCc2csc(-c3cccnc3)n2)cc1	4%	-29%	1	-2%	15µM*
O=C(CCCCn1c(=O)[nH]c2ccsc2c1=O)N1CCN(c2cccc(C(F)(F)F)c2)CC1	x	9.2µM*	x	x	12µM*
O=C(O)CCCCCN1C(=O)/C(=C\c2ccncc2)SC1=S	8%	23µM*	-99*	12%	23µM*
Cc1ccc(Nc2c(-c3ccccn3)nc3cccc(C)n23)cc1	12µM*	2.1µM*	u	7.3µM*	2.6µM*
CCOC(=O)C1(Cc2ccccc2C)CCCN(C(=O)c2cc(C3CC3)[nH]n2)C1 (stereo not drawn)	-2%	u	9	-1%	-24%
COc1ccc(NC(=O)C23CC4CC(C2)CC(c2ccc(C)cc2)(C4)C3)cc1	0%	23µM*	-7	-13%	29µM*
CCCCN(C(=O)Cn1nnc2ccccc21)C(C(=O)NCCOC)c1ccc(OC)cc1 (stereo not drawn)	7%	1%	5	10%	2%
O=C1CCC([N+](=O)[O-])C(C2CC=CCC2)N1 (stereo not drawn)	-1%	-1%	7	15%	16%
O=S(=O)(c1cccc(-c2n[nH]c(=S)n2C2CCCC2)c1)N1CCOCC1	-19%	u	50	-21%	-11%
COc1ccc(S(=O)(=O)N(Cc2ccccc2)Cc2nc3ccccc3c(=O)[nH]2)cc1	-23%	5.2µM*	2	3%[9.24 µM]	4.6µM*
CCn1c(COc2cccc(OC)c2)nnc1SCC(=O)Nc1cccc(OC)c1	-1%	-12%	-26	-28%	-13%
